# Measurements published in ChEMBL document CHEMBL2218924, “A broad activity screen in support of a chemogenomic map for kinase signalling research and drug discovery” (Biochem J, 2013).
# Tests used:
# [1] = biological target: T1, Serine/threonine-protein kinase Nek2 (Homo sapiens) (UniProt P51955); details: at 1 µM
# T1 sequence (whole entry): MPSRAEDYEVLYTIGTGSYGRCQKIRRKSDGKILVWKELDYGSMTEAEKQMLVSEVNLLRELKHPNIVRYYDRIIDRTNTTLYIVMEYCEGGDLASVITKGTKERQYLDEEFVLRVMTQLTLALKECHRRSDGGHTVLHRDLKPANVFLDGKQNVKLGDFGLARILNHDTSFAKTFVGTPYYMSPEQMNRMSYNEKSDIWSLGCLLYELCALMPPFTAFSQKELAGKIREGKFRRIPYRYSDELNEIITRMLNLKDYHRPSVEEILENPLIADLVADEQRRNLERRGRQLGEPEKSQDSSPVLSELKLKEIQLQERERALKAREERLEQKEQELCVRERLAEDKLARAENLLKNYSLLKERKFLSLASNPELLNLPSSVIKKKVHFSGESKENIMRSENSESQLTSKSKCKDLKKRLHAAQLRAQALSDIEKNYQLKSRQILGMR
# [2] = biological target: T1, Serine/threonine-protein kinase Nek2 (Homo sapiens); details: at 10 µM
# [3] = biological target: T2, Serine/threonine-protein kinase Nek3 (Homo sapiens) (UniProt P51956); details: at 10 µM
# T2 sequence (whole entry): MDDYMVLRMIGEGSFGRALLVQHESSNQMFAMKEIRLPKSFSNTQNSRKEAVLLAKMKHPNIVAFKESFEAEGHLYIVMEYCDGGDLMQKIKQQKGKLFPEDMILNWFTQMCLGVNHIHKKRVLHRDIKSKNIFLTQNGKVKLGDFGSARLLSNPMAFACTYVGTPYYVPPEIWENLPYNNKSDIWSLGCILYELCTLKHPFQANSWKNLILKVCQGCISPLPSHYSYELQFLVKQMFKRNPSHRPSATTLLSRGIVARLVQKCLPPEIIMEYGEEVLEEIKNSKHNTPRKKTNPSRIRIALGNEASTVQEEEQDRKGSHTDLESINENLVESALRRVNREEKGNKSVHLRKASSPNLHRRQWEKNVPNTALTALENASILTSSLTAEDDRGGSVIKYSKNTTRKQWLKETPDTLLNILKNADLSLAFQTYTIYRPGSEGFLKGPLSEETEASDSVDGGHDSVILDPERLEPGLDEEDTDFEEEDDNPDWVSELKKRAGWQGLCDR
# [4] = biological target: Serine/threonine-protein kinase tousled-like 2 (Homo sapiens) (UniProt Q86UE8); details: at 1 µM
# Chain of Serine/threonine-protein kinase tousled-like 2 (Homo sapiens) (Q86UE8 whole entry, looked up): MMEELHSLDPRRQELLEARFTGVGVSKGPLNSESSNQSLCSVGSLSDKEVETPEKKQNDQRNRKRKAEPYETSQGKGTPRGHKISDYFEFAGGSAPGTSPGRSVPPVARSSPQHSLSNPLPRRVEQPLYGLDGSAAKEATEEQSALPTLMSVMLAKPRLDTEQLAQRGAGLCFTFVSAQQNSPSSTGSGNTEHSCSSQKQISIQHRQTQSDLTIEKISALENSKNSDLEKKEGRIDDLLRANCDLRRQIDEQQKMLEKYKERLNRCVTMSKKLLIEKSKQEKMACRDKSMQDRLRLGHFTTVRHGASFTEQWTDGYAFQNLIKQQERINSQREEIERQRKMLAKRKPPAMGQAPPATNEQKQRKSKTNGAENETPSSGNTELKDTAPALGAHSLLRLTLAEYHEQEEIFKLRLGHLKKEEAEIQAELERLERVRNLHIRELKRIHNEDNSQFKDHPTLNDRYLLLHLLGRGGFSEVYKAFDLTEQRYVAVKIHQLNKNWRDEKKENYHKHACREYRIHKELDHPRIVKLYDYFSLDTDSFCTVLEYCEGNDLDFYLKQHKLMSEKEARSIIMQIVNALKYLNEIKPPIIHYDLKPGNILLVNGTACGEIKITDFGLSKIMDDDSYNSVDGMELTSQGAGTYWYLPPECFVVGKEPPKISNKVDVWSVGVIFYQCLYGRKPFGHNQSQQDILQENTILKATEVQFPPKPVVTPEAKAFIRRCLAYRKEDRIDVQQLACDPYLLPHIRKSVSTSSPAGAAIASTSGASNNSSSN
# [5] = biological target: Serine/threonine-protein kinase tousled-like 2 (Homo sapiens) (UniProt Q86UE8); details: at 10 µM
# [6] = biological target: T3, Testis-specific serine/threonine-protein kinase 1 (Homo sapiens) (UniProt Q9BXA7); details: at 1 µM
# T3 sequence (whole entry): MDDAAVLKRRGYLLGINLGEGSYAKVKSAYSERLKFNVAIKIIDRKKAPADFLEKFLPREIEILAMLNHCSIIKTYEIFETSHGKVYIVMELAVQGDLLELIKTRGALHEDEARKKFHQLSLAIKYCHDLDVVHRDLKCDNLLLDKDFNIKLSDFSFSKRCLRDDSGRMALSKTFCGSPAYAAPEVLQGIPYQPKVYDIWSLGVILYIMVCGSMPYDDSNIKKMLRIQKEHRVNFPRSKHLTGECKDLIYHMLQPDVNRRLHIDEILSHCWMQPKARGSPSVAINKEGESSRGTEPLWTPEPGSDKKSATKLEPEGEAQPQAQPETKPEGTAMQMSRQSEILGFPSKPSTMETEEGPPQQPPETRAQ
# [7] = biological target: T3, Testis-specific serine/threonine-protein kinase 1 (Homo sapiens); details: at 10 µM
# [8] = biological target: T4, Testis-specific serine/threonine-protein kinase 2 (Homo sapiens) (UniProt Q96PF2); details: at 1 µM
# T4 sequence (whole entry): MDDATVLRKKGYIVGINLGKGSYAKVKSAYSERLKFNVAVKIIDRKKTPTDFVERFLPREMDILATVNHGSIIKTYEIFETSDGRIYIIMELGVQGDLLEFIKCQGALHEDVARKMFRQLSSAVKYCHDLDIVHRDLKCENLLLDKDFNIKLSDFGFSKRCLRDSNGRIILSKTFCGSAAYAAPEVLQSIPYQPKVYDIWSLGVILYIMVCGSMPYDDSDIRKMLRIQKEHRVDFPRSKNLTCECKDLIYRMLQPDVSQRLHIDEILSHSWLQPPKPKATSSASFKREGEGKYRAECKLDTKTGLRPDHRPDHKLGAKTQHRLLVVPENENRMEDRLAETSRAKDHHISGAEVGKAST
# [9] = biological target: T4, Testis-specific serine/threonine-protein kinase 2 (Homo sapiens); details: at 10 µM
# [10] = biological target: T2, Serine/threonine-protein kinase Nek3 (Homo sapiens); details: at 1 µM
smiles,measurement,setting,value
O=[N+]([O-])/C=C/c1ccc2c(c1)OCO2,residual activity,[1],87%
same,residual activity,[2],98%
same,residual activity,[3],107%
same,residual activity,[4],99%
same,residual activity,[5],97%
same,residual activity,[6],96%
same,residual activity,[7],94%
same,residual activity,[8],87%
same,residual activity,[9],74%
O=C1c2ccccc2-c2nc3nnnn3nc21,residual activity,[10],116%
same,residual activity,[3],102%
Cc1ccc(S(=O)(=O)/C=C/C#N)cc1,residual activity,[8],92%
O=C1Nc2ccc3ncsc3c2/C1=C/c1c[nH]cn1,residual activity,[1],64%
same,residual activity,[2],39%
same,residual activity,[10],102%
same,residual activity,[3],32%
same,residual activity,[4],19%
same,residual activity,[5],3%
same,residual activity,[6],68%
same,residual activity,[7],31%
same,residual activity,[8],89%
same,residual activity,[9],86%
Fc1ccc(-c2nc3n(c2-c2ccncc2)CCS3)cc1,residual activity,[8],85%
C[S+]([O-])c1ccc(-c2nc(-c3ccc(F)cc3)c(-c3ccncc3)[nH]2)cc1 (stereo not given),residual activity,[1],114%
same,residual activity,[2],118%
same,residual activity,[10],104%
same,residual activity,[3],104%
same,residual activity,[4],113%
same,residual activity,[5],109%
same,residual activity,[6],106%
same,residual activity,[7],94%
same,residual activity,[8],94%
same,residual activity,[9],100%
O=c1[nH]c2ccccc2n1C1CCN(Cc2ccc(-c3nc4cc5[nH]cnc5cc4nc3-c3ccccc3)cc2)CC1,residual activity,[1],86%
same,residual activity,[2],84%
same,residual activity,[10],111%
same,residual activity,[4],104%
same,residual activity,[5],84%
same,residual activity,[6],97%
same,residual activity,[7],54%
same,residual activity,[8],106%
same,residual activity,[9],45%
CCc1nc(-c2ccc(OC)cc2)[nH]c1-c1ccncc1,residual activity,[1],112%
same,residual activity,[2],105%
same,residual activity,[3],106%
same,residual activity,[4],107%
same,residual activity,[5],100%
same,residual activity,[6],113%
O=C(Nc1cccc(Nc2nccc(Nc3cccc(C(F)(F)F)c3)n2)c1)C1CC1,residual activity,[8],86%
COc1cc2ncnc(Nc3ccc(OCc4ccccc4)cc3)c2cc1OC,residual activity,[1],101%
same,residual activity,[2],113%
same,residual activity,[10],90%
same,residual activity,[3],80%
same,residual activity,[4],115%
same,residual activity,[5],96%
same,residual activity,[6],104%
same,residual activity,[7],90%
same,residual activity,[8],107%
same,residual activity,[9],102%
CSc1nc(-c2ccc(F)cc2)c(-c2ccnc(NC(C)c3ccccc3)c2)[nH]1 (stereo not given),residual activity,[8],98%
CO[C@@H]1[C@H](N(C)C(=O)c2ccccc2)C[C@H]2O[C@]1(C)n1c3ccccc3c3c4c(c5c6ccccc6n2c5c31)C(=O)NC4,residual activity,[8],51%
COc1cc2nccc(Oc3ccc(NC(=S)NC(=O)c4ccccc4C)cc3)c2cc1OC,residual activity,[8],94%
O=C(O)/C=C/c1cc(Br)c(Br)c(Br)c1Br,residual activity,[8],96%
O=C1C(Cl)=C(N2C(=O)CCC2=O)C(=O)c2ccccc21,residual activity,[8],84%
Oc1n[nH]c2nnc(-c3c(-c4ccccc4)nn4ccccc34)cc12,residual activity,[8],95%
COc1ccc(C(=O)Nc2sc3c(c2C(N)=O)CCCC3)cc1OC,residual activity,[8],94%
N#C/C(=C(\N)Sc1ccc(N)cc1)c1ccccc1C(F)(F)F,residual activity,[8],62%
COc1ccc(S(=O)(=O)N(CCO)c2ccccc2CN(C)C/C=C/c2ccc(Cl)cc2)cc1,residual activity,[8],101%
COc1ccc(CNc2nc(N(CCO)CCO)nc3c2ncn3C(C)C)cc1,residual activity,[8],98%
N#Cc1cnc2cnc(NCc3cccnc3)cc2c1Nc1ccc(F)c(Cl)c1,residual activity,[8],14%
Cn1nc2c3c(cccc31)C(=O)c1ccccc1-2,residual activity,[8],79%
CO[C@H]1C[C@@H]2CC[C@@H](C)[C@@](O)(O2)C(=O)C(=O)N2CCCC[C@H]2C(=O)O[C@H]([C@H](C)C[C@@H]2CC[C@@H](O)[C@H](OC)C2)CC(=O)[C@H](C)/C=C(\C)[C@@H](O)[C@@H](OC)C(=O)[C@H](C)C[C@H](C)/C=C/C=C/C=C/1C,residual activity,[8],90%
CC[n+]1c(/C=C/N(C)c2ccccc2)n(-c2ccccc2)c2ccc(-c3nc4ccccc4s3)cc21,residual activity,[8],104%
Oc1cccc(-c2nc(N3CCOCC3)c3oc4ncccc4c3n2)c1,residual activity,[8],93%
c1ccc(-c2cnc(Nc3ccc(OCCN4CCCC4)cc3)s2)cc1,residual activity,[8],100%
C[C@@H](N)[C@H]1CC[C@H](C(=O)Nc2ccncc2)CC1,residual activity,[8],102%
c1ccc2c(-c3ccncc3)c[nH]c2c1,residual activity,[8],100%
CO[C@H]1[C@@H](OC)C[C@H](C)[C@@H](OC)C2=CC(=O)C=C(NC(=O)/C(C)=C/C=C/[C@H](OC)[C@@H](OC(N)=O)/C(C)=C/[C@@H]1C)C2=O,residual activity,[8],97%
NC(=O)c1ccc2[nH]c(-c3ccc(Oc4ccc(Cl)cc4)cc3)nc2c1,residual activity,[8],98%
O=C(c1ccccc1)c1ccc(N2CCOCC2)cc1O,residual activity,[8],87%
O=C1Nc2cc(Br)ccc2/C1=C1/Nc2ccccc2/C1=N\O,residual activity,[8],73%
COc1cc2ncc(-c3ccccc3)nc2cc1OC,residual activity,[8],76%
NC(=O)Nc1sc(-c2ccc(F)cc2)cc1C(N)=O,residual activity,[8],88%
COc1cc2ncnc(Nc3ccc(NC(=O)c4ccccc4)cc3)c2cc1OC,residual activity,[8],106%
O=C(Nc1nc2ccccc2n1CCN1CCOCC1)c1cccc([N+](=O)[O-])c1,residual activity,[8],102%
CC(=O)c1ccc(N2CCOCC2)cc1O,residual activity,[8],89%
O=C(c1cc2cc(O)ccc2[nH]1)c1cc2cc(O)ccc2[nH]1,residual activity,[8],77%
CC(C)n1cnc2c(NCc3ccccc3)nc(NCCCO)nc21,residual activity,[8],86%
O=c1cc(N2CCOCC2)oc2c1ccc1ccccc12,residual activity,[8],95%
CNc1cc2c(Nc3cccc(Br)c3)ncnc2cn1,residual activity,[8],104%
COc1cc2ncnc(N3CCN(C(=O)Nc4ccc(Oc5ccccc5)cc4)CC3)c2cc1OC,residual activity,[8],96%
Nc1n[nH]c2nc3ccccc3nc12,residual activity,[8],95%
O=C(Nc1cccc(Nc2cc(Nc3cccc(C(F)(F)F)c3)ncn2)c1)C1CC1,residual activity,[8],91%
CN(C)c1ccc(/C=C2\C(=O)Nc3ccccc32)cc1,residual activity,[8],92%
COc1ccc(OC)c2c(=S)c3ccccc3[nH]c12,residual activity,[8],106%
O=C1NC(=O)c2c1c1c3ccccc3[nH]c1n1cncc21,residual activity,[8],83%
Oc1ccc(-c2nc(-c3ccc(F)cc3)c(-c3ccncc3)[nH]2)cc1,residual activity,[8],103%
O=c1cc(N2CCNCC2)oc2c(-c3ccccc3)cccc12,residual activity,[8],92%
Nc1cccc(-c2cc3c(Oc4cccc(O)c4)ncnc3[nH]2)c1,residual activity,[8],82%
Cc1nc2cc3nc(-c4cccs4)cnc3cc2n1C,residual activity,[8],104%
